IL1B secr inh: qHTS for Inhibitors of Inflammasome Signaling: IL-1-beta AlphaLISA Primary Screen | THP-1 LPS/ATP IL-1B secretion, AlphaLISA, 16 h; hits give low values | activity change, % at 57.5 µM | 360,000 compounds, 4.7% hits | AID 743279, 2014; in the data active = activity change below about -50%; inconclusive = mostly about -30% to -49%
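Secreted IL-1B measured by AlphaLISA bead assay after 16 h compound exposure of THP-1 cells; compounds (final up to 57.5 uM) added 1 h before LPS (250 ng/mL) and ATP (1.25 mM) stimulation; lower signal means less secretion.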
ELG1 DNA repair: qHTS screen for small molecules that inhibit ELG1-dependent DNA repair in human embryonic kidney (HEK293T) cells expressing luciferase-tagged ELG1; HEK293T ELG1-luciferase reporter, luminescence, 16 h; DNA damage induced by 5-fluorouridine; Potency, µM (series often up to 46.1 µM), without a hit: top-dose activity change, negative = inhibition, most hits filed as inhibitors; 330,000 compounds, 2.3% hits; note: potency is the fitted concentration of half-maximal effect; nearly all actives have a fitted effect of over 55% in size
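In this reporter screen, reduction of luminescence relative to DMSO vehicle indicated activity. Compounds and 5-fluorouridine were added together to 2,000 cells per well, incubated for 16 hr at 37 °C, then developed with ONE-Glo.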
TDP1 block: qHTS Assay for Inhibitors of Tyrosyl-DNA Phosphodiesterase (TDP1). Tyrosyl-DNA phosphodiesterase 1 (Homo sapiens), Q9NUW8. recombinant TDP1, AlphaScreen DNA substrate cleavage. Potency, µM (series often up to 130 µM), for inactives: at the highest dose activity change, negative = inhibition, most hits filed as inhibitors. 350,000 compounds, 0.28% hits; note: potency is the fitted concentration of half-maximal effect; nearly all actives have a fitted effect of over 40% in size
Target sequence (Q9NUW8 whole entry, looked up): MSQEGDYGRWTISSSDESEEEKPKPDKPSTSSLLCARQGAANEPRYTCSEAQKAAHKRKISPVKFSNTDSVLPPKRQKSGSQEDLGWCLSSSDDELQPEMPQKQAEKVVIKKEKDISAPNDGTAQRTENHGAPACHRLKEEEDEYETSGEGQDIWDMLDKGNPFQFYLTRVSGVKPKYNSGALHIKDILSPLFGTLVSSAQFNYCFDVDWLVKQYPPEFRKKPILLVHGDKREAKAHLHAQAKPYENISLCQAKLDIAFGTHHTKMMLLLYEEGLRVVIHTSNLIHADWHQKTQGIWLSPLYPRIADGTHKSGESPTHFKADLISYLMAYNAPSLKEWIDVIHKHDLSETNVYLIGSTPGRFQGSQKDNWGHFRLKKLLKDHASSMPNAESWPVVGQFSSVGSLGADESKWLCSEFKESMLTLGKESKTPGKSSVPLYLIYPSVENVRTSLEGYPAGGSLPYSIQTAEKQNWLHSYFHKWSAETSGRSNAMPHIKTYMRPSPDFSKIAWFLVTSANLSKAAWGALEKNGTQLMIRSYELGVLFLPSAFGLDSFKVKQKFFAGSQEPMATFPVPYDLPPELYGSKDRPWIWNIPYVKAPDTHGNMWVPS
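Compounds were preincubated with Tdp1 (1 nM final) for 15 min at room temperature before substrate (15 nM final) started a 5 min reaction; beads (10 ug/ml final) were then added for 10 min before AlphaScreen detection.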
Giardia killer: Small Molecules that selectively kill Giardia lamblia: qHTS | Giardia lamblia trophozoite viability | activity change, % at 7.66 µM, hits read low | 340,000 compounds, 0.15% hits; in the data active = activity change below about -80%; inconclusive = between about -30% and that limit;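 note: parasites exposed to compound for two days anaerobically before the ATP read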
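ATP-content bioluminescence gauges trophozoite survival. Cells (100/well) receive compound and incubate anaerobically for 48 hrs at 37 deg C; detection reagent follows for 15-30 min at room temperature.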
DT40 TDP1 no CPT: qHTS for Inhibitors of human tyrosyl-DNA phosphodiesterase 1 (TDP1): qHTS in cells in absence of CPT; DT40 Tdp1-/- hTDP1 cells, no CPT, ATP luminescence, 48 h; Potency, µM (highest dose often 46.2 µM), inactives show at the highest dose activity change, negative = growth inhibition, usual class: inhibitors; 420,000 compounds, 15% hits; AID 686978, 2013; note: potency is the fitted concentration of half-maximal effect; nearly all actives have a fitted effect of over 55% in size
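Compound effects on proliferation are scored in DT40 Tdp1-/-;hTDP1 cells in the absence of CPT. ATP levels (CellTiter-Glo luminescence) are recorded after a ≥48 hr, 37 °C incubation.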
DT40 TDP1 CPT: qHTS for Inhibitors of human tyrosyl-DNA phosphodiesterase 1 (TDP1): qHTS in cells in presence of CPT; chicken DT40 Tdp1-/-;hTDP1 cells + 20 nM CPT, ATP luminescence, 48 h; Potency, µM (doses to about 46.2 µM), inactives show at the top dose activity change, negative = growth inhibition, actives largely listed as inhibitors; 420,000 compounds, 12% hits; note: potency is the fitted concentration of half-maximal effect; nearly all actives have a fitted effect of over 55% in size
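Chicken DT40 Tdp1-/- cells complemented with human TDP1, 400 cells/well, exposed to compounds plus 20 nM camptothecin for at least 48 h at 37 C; viability read as ATP content by CellTiter-Glo luminescence.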
The depositor's hits bear a star; ? = inconclusive; . = no result given; [ ] = remark or other dose. The list is not random: actives were taken first. Their share in the collection is about 19%. Unless noted, calls come from the whole dose curve; as a rule, active = well fitted curve in the direction sought with a large enough effect; inconclusive = small, poorly fitted or top-dose-only effect, or another doubt; inactive = no such curve, though single readings can be large; an effect the other way counts as inactive or inconclusive. % is set by controls: 0 for no effect and ±100 for the full control effect.

SMILES	IL1B secr inh	ELG1 DNA repair	TDP1 block	Giardia killer	DT40 TDP1 no CPT	DT40 TDP1 CPT
O=C(NCCCN1CCOCC1)c1ccc(Cl)cc1Cl	-1	21%	.	-19	12%	5%
COCCn1c(=NC(=O)CCS(=O)(=O)c2ccccc2)sc2ccccc21	-19	.	.	16	16µM*	21µM*
CC1CCCC(NC(=O)C2CC(=O)N(Cc3ccccc3)C2)C1C (stereo unspecified)	26	?	1%	20	25%	-4%
CCN(C(=O)COC(=O)Cc1ccc(F)cc1)c1c(N)n(Cc2ccccc2)c(=O)[nH]c1=O	-3	27%	0%	6	-3%	-17%
Fc1ccc(CNc2nc3c(-c4ccc(F)cc4)nnn3c3ccccc23)cc1	.	.	1%	.	2%	8%
Cc1ccc(CN2CCSc3ccc(C(=O)N4CCN(c5ncccn5)CC4)cc32)cc1	-62*	?	7%	-2	16µM*	21µM*
CN(Cc1ccc(Cl)cc1Cl)C(=O)CNC(=O)c1ccco1	-11	-2%	3%	-4	5%	5%
CNc1ccc(C=O)cc1I	.	.	.	.	-22%	8%
Cc1cccc(-n2ncc3c(NNC(=O)c4ccccc4Cl)ncnc32)c1	.	.	13%	.	?	?
CCCCc1ccc(NC(=O)N[C@H](C(=O)O)C(C)CC)cc1 (stereo partly specified)	17	-2%	3%	-4	10µM*	?
O=C(Nc1ccc2nn(-c3ccccc3)nc2c1)c1ccc2c(c1)OCCO2	-7	?	-2%	-12	7.3µM*	?
Cc1cccc(NC(=O)CN2C(=O)C(c3ccc(F)cc3)=NC23CCCCCC3)c1	.	.	3%	.	?	?
COc1cc(C2CC(=O)N(c3ccccc3)C3=C2C(=O)OC3)cc(OC)c1OC (stereo unspecified)	.	.	5%	.	-7%	1%
O=C(CCS(=O)(=O)c1cccc2nsnc12)NCc1ccccc1Cl	45	-14%	2%	17	-8%	-19%
Cc1ccc(-c2cc(C(=O)N/N=C/c3ccccc3O)n[nH]2)o1	84	19%	3%	-6	5.2µM*	5.2µM*
O=C(CSc1nnc(COc2ccccc2)o1)Nc1cc(C(F)(F)F)ccc1Cl	.	.	.	.	6%	-24%
Cc1cccc(C(=O)NCC(c2cccs2)S(=O)(=O)c2cccs2)c1 (stereo unspecified)	.	.	5%	.	15µM*	?
CSc1nn2c(C(F)(F)F)cc(C(F)(F)F)nc2c1C(=O)O	19	-7%	0%	9	11%	20%
O=C(Nc1ccc(O)cc1)/C(=C\C=C\c1ccccc1)NC(=O)c1ccccc1	-5	?	7%	-8	16µM*	?
COc1ccccc1NS(=O)(=O)c1cccc(C(=O)NCC(c2ccco2)N(C)C)c1 (stereo unspecified)	8	-5%	1%	-5	-2%	-13%
COC(=O)c1cccc(C(=O)N2CCc3c(cnc(C)c3CNC(=O)/C=C/c3cccs3)C2)c1	.	.	.	.	-5%	9%[9.04 µM]
Nc1nc(N)c2[nH]cnc2n1	0	.	.	-10	8.2µM*	6.5µM*
CCc1nc2c(OCCC3CCCCC3)cccn2c1N(C)C(=O)COc1ccccc1	9	.	.	.	?	16µM*
CC(=O)N1c2ccc(S(=O)(=O)NCCC(=O)N3CCC(C)CC3)cc2CC1C (stereo unspecified)	16	-12%	1%	10	-18%	?
CCOc1ccc(N(CC(=O)NC(C)(C)C)S(=O)(=O)c2c(C)noc2C)cc1	16	2%	0%	8	-15%	3%
SMILES	IL1B secr inh	ELG1 DNA repair	TDP1 block	Giardia killer	DT40 TDP1 no CPT	DT40 TDP1 CPT
CCC(C)NC(=O)COC(=O)c1ccccc1OCC(=O)Nc1ccc(Br)cc1 (stereo unspecified)	1	?	3%	-8	?	?
Cc1ccc(NC(=O)Cn2c(=O)n(-c3ccc(C)cc3)c(=O)c3ccc(C(=O)NCc4ccccc4Cl)cc32)cc1	.	.	2%	.	13µM*	7.3µM*
CCOc1ccccc1NC(=O)c1nn(C)c2c1CSc1ccccc1-2	.	.	11%	.	18µM*	?
O=C(CCN1C(=O)C2CCCCC2C1=O)N1CCN(S(=O)(=O)c2ccccc2)CC1 (stereo unspecified)	9	-12%	.	3	0%	-3%
CCOc1ccc(C(=O)NCCc2sc(-c3ccc(C)cc3)nc2C)cc1	.	.	3%	.	?	23µM*
Cc1ccc(Cl)cc1N1CCN(CCCNc2ncnc3onc(-c4ccc(Cl)cc4)c23)CC1	.	.	4%	.	?	?
Cc1cc2c(cc(C(=O)OC(C(=O)NCc3ccco3)C(C)C)n2C)o1 (stereo unspecified)	0	23µM*	8%	-8	18µM*	26µM*
COc1ccc(S(=O)(=O)N(C)C[C@H]2Oc3ncc(C#CC4(O)CCCC4)cc3C(=O)N([C@@H](C)CO)C[C@@H]2C)cc1	-28	.	.	.	?	9.2µM*
Cc1ccc(NC(=O)Cn2cc(C(=O)c3ccco3)c3ccccc32)cc1	.	.	3%	.	15µM*	?
CCOC(=O)c1cc2c(=O)n3ccccc3nc2n(CC(C)C)c1=NC(=O)C(C)(C)Oc1ccc(Cl)cc1	.	.	6%	.	?	-26%
CCOC(=O)c1c(C)[nH]c(C(=O)COc2ccc3ccc(=O)oc3c2)c1C	-2	-2%	22µM*	-3	-24%	?
CCc1cc2ccc(C)cc2nc1SCC(=O)c1ccc(NC(C)=O)cc1	-61*	2%	1%	-7	-22%	-22%
O=C1NN(c2cccc(Br)c2)C(=O)/C1=C\c1ccc(N2CCOCC2)cc1	-3	7%	.	-15	3%	-5%

Screening results deposited in PubChem by National Center for Advancing Translational Sciences (NCATS).
